Measurements published in the supplement of paper PMC3334620.
Whole data set: some 33,000 sequences, median “E-score (-0.5 to 0.5)” near -0.056, cut for the highest 2% near 0.38. This is one part of a sample in which the highest values are shown more often than they occur.

The sequences below were run against Stb4 (UniProt P50104) (assay: PBM E-score (8-mer binding enrichment) (E-score (-0.5 to 0.5)); higher = stronger / more preferred TF binding). Settings: protein concentration: 200 nM; construct: GST-DNA-binding domain.
Sequence of UniProt P50104 (P50104 whole entry, the tested form may be a part): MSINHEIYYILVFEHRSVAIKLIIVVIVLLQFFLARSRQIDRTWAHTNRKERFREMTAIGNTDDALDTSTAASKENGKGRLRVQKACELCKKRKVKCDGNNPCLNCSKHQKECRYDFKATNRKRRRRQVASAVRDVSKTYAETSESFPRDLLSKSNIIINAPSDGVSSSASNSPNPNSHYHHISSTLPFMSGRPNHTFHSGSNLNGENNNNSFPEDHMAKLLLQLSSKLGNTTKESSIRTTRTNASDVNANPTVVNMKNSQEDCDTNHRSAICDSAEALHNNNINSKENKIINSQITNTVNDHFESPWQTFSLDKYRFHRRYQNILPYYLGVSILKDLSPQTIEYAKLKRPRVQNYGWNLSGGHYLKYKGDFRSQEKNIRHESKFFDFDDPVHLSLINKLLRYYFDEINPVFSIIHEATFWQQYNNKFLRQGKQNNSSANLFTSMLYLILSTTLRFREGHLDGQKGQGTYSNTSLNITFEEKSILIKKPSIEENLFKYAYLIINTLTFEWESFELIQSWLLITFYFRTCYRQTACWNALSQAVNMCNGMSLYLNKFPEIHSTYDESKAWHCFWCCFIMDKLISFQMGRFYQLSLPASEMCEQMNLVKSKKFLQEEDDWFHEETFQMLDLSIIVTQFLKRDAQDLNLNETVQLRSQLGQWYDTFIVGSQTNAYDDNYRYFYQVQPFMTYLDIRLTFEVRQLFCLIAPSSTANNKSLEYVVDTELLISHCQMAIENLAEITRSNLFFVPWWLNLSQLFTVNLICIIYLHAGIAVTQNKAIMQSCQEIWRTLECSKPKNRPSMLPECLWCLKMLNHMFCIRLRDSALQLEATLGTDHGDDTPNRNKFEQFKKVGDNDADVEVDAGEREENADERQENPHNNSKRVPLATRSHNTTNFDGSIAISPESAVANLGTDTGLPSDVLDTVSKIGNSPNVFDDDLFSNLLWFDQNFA
Procedure: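 Universal 'all 10-mer' protein binding microarrays (Agilent AMADID 015681) probed with GST-tagged S. cerevisiae TFs (full-length or DBD) made by in vitro transcription/translation (PURExpress), about 100-200 nM. Bound TF was detected with fluorescent anti-GST. Each ungapped 8-mer (which stands for itself and its reverse complement) is scored by the PBM enrichment score (E-score), a modified Wilcoxon-Mann-Whitney statistic from -0.5 to +0.5, computed with the Universal PBM Analysis Suite. Scale: above 0.35 generally sequence-specific binding.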

| Sequence | PBM E-score |
| --- | --- |
| GACGTACC | -0.0237 |
| GGGATACC | 0.184 |
| ACGAGATA | -0.184 |
| GTTTCGGA | 0.43 |
| ATTCGGCA | 0.438 |
| ATACGAGC | -0.141 |
| CCTTTCAA | -0.112 |
| TCTGGACA | -0.0785 |
| CCAGTCCG | 0.17 |
| CGGATAGC | 0.394 |
| TTCCAGAA | -0.0529 |
| CACGGAAC | 0.352 |
| AAGCTCGC | -0.0388 |
| CCGAACCG | 0.447 |
| GAGGTTCA | 0.012 |
| ACGAGACG | 0.0568 |
| ATACCGAA | 0.392 |
| TCGAAGAA | -0.122 |
| GATGCCAC | -0.0531 |
| ATGCCGAC | 0.333 |
| AGGAACTG | -0.148 |
| AGGAGTCG | -0.142 |
| CAATTCTA | -0.196 |
| TCTTGCAA | 0.0931 |
| ATGCCGTG | 0.00847 |

| Sequence | PBM E-score |
| --- | --- |
| ATACCCGA | 0.476 |
| CTCGCGAG | -0.0385 |
| AAATTCGT | 0.117 |
| TTCTACAA | -0.129 |
| ACTCGTAA | 0.0295 |
| GCCATGGC | -0.361 |
| AATCTCGT | -0.0273 |
| CGTTGATA | 0.0343 |
| CACGCCAG | -0.0642 |
| AGGGGAGA | -0.0188 |
| GTCAGCTA | -0.259 |
| AATGACGC | -0.238 |
| AACTTCTC | 0.0267 |
| ACGGGTCA | 0.0265 |
| AGTTTCGG | 0.412 |
| GGCCGAAC | 0.313 |
| GTCGGAAC | 0.454 |
| AAAGGGGA | -0.22 |
| GCGGTTAA | 0.17 |
| AGCACAAC | 0.0479 |
| CCCGTCGC | -0.00272 |
| AATCCTTA | -0.0563 |
| TCCGGAGA | 0.335 |
| ACGGGCCT | 0.0389 |
| CGGATAAG | 0.41 |

| Sequence | PBM E-score |
| --- | --- |
| ATTAACCA | -0.136 |
| AAAGTGAC | -0.123 |
| ACTTCGGG | 0.407 |
| CGGTCGGA | 0.388 |
| ACTCCAGC | -0.253 |
| ATCCGATC | 0.428 |
| CCGAAATA | 0.401 |
| TCCCGGGA | 0.409 |
| AATCCGAA | 0.42 |
| CATTCAAA | 0.048 |
| ACCCTCGA | -0.165 |
| AGTCACTG | -0.274 |
| GTAACGGA | 0.281 |
| ATCTTCCA | -0.137 |
| CATATGAC | -0.132 |
| GACGGAGA | 0.187 |
| ATTACGCA | 0.00056 |
| AGATAAAC | 0.00284 |
| AACCGAGG | 0.355 |
| ACTTTGGC | 0.123 |
| CCCGAATC | 0.397 |
| CTGATATC | 0.136 |
| GACCCAAC | -0.116 |
| AACCGAAG | 0.362 |
| AGTATCCC | -0.0361 |

| Sequence | PBM E-score |
| --- | --- |
| AGTTCGGA | 0.442 |
| ATTACCCA | -0.0268 |
| CCAAGTCC | -0.104 |
| ATCCGGAG | 0.385 |
| AAATTGCG | 0.114 |
| ATGCCAAA | -0.302 |
| TCGGGGCA | 0.226 |
| AATCCGGC | 0.241 |
| CGCCGAAC | 0.366 |
| AGTTCCGC | 0.324 |
| ACATCCTG | -0.0816 |
| ATCGCATG | -0.117 |
| TGCCACCA | -0.374 |
| TGGATAAA | 0.027 |
| AACACCGG | 0.248 |
| AGCTCGTG | 0.0631 |
| CACGTGTA | -0.0718 |
| AGTTCACA | -0.153 |
| ATTCGGGC | 0.301 |
| AGTGCCGA | 0.423 |
| CAATCCGC | 0.191 |
| GAGGAGGA | -0.152 |
| CTACGCCA | -0.271 |
| ACGAACAG | -0.15 |
| CATCCGTA | 0.329 |

| Sequence | PBM E-score |
| --- | --- |
| GTGTCGGA | 0.395 |
| ACGATTGG | -0.176 |
| CTGCTAAC | -0.0715 |
| AGCTTCCA | 0.0259 |
| GGCGAGAC | -0.245 |
| AATGTGAT | -0.15 |
| AGCTCGTA | -0.189 |
| CGCTTCCA | -0.0326 |
| CGGAACCC | 0.359 |
| CATCTCGC | -0.0526 |
| GTAGTCAC | -0.16 |
| ACTGAATG | 0.0782 |
| GCACGGCA | 0.109 |
| CGGTGGAG | 0.121 |
| ACCAATGC | -0.00399 |
| AAAGACAT | -0.14 |
| CGTTCCAG | -0.0906 |
| GACGAGAA | -0.169 |
| TCTCGGAA | 0.479 |
| ACCTTCCT | -0.342 |
| AGATCGAT | -0.16 |
| TCCAGTCA | -0.0411 |
| ATCCCGAC | 0.387 |
| CCGAGACA | 0.372 |
| CCCGTCGG | 0.386 |

| Sequence | PBM E-score |
| --- | --- |
| TATTCCGA | 0.462 |
| AACCGGAA | 0.377 |
| GATCCGCC | 0.273 |
| CGCATCCC | -0.0101 |
| TACTCGAA | -0.25 |
| AGATCTAG | -0.255 |
| CCTTTTCC | 0.0594 |
| ATTTATGG | -0.152 |
| AGACCCGA | 0.419 |
| CGTTGAGC | -0.0224 |
| ACGAGCCC | -0.198 |
| CATCCGCG | 0.285 |
| CCTTTGTC | -0.141 |
| GATTCGGA | 0.43 |
| CATCGGGC | 0.181 |
| CAGGCCAA | -0.0749 |
| GACTCAGC | -0.191 |
| ACCTGGTG | -0.0216 |
| CGGAACCA | 0.41 |
| GGTCGGAC | 0.144 |
| GAGAAATC | 0.0628 |
| ACCCTCGG | 0.426 |
| GAACCGAA | 0.397 |
| AGCTTCGC | -0.276 |
| CGTTCGGA | 0.465 |

| Sequence | PBM E-score |
| --- | --- |
| ACCACCCT | -0.162 |
| ATCCCGAT | 0.342 |
| AACAAGAG | -0.186 |
| AACCGATC | 0.253 |
| CCCCCGGA | 0.176 |
| GGCGTCAC | -0.0997 |
| CGCGAACC | 0.166 |
| AGCTAAGA | -0.055 |
| CTCTTAAC | -0.0542 |
| CTCGGCAC | 0.451 |
| ATCGGAAT | 0.434 |
| GACCACGA | -0.259 |
| ACAGTGCT | -0.181 |
| CCCTTGAG | -0.134 |
| ACGACCGA | 0.0769 |
| GCCTACGC | -0.306 |
| ACGGATAA | 0.416 |
| ACATATAA | -0.0928 |
| AATTCCGA | 0.46 |
| GATGCGAC | 0.0109 |
| AAAGTCGC | 0.0621 |
| GCTTCCGA | 0.473 |
